# Results from PubChem BioAssay (NCATS).
# Values joined by “and” are separate entries in the source; they are usually repeats but may differ in a detail not shown here. Equal values may be shown once. Records with an inconclusive call do not appear. Some compounds were tested as several samples or in several runs, with calls that do not always agree. Active and inactive are the calls of the source. Calls follow the shape of the dose curve; as a rule, active = well fitted curve in the direction sought with a large enough effect; inconclusive = small, poorly fitted or top-dose-only effect, or another doubt; inactive = no such curve, though single readings can be large; an effect the other way counts as inactive or inconclusive.
# Key:
# [1] = Viability qHTS for spleen associated tyrosine kinase inhibitor (SYKi) drug resistant MV4-11 cells (AID 1963824); also: nearly all actives have a fitted effect of over 35% in size
# How it was run: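 SYK inhibitor-resistant MV4-11 AML cells, 500 per well, added to predispensed compounds and incubated 72 hr at 37 C, 5% CO2. Viability measured by CellTiter-Glo luminescence after 10 min at room temperature.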
# [2] = Quantitative highthroughput screen to assess conditional lethalithy of NOMO1 cells grown in Human Plasma-Like Medium with dialyzed fetal bovine serum (HPLM+ds) (AID 1963878); also: nearly all actives have a fitted effect of over 35% in size;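 as to Viability: 100% = DMSO wells and 0% = empty wells on each plate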
# How it was run: (§1)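 Each medium arm—HPLM with 10% dialyzed FBS, or RPMI1640 with 5 mM glucose and 10% untreated or dialyzed FBS—was screened against an 11-point, 3-fold compound titration for 48 h at 37 °C, with CellTiter-Glo luminescence as endpoint.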
# [3] = Quantitative highthroughput screen to assess conditional lethalithy of P12 Ichikawa cells grown in RPMI1640 with untreated serum (RPMI+s) (AID 1963881); settings: Potency: viability; also: nearly all actives have a fitted effect of over 35% in size;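 as to Viability: series mostly up to about 46 µM; 100% = DMSO wells and 0% = empty wells without cells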
# How it was run: as §1
# [4] = Quantitative highthroughput screen to assess conditional lethalithy of SEM cells grown in RPMI1640 with unreated serum (RPMI+s) (AID 1963883); also: nearly all actives have a fitted effect of over 35% in size;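 as to Viability: 100% = DMSO wells and 0% = empty wells without cells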
# How it was run: as §1
# [5] = Cellular viability qHTS for adrenocortical cancer (ACC) cell line SW-13 (AID 1963989); settings: SW-13 ACC cells viability, CellTiter-Glo, 48 h; activity (max response): stronger effect = lower value; also: nearly all actives have a fitted effect of over 65% in size;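 as to activity (max response): cells grown in serum-free medium with ITS supplement; % is scaled to controls: 0 for no effect and ±100 for the full control effect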
# How it was run: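 IC50 and maximal-response values come from four-parameter logistic fits of titration data. SW-13 cells in serum-free medium received compounds (up to 46 uM final) for 48 h before CellTiter-Glo luminescence.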
# [6] = Quantitative highthroughput screen to assess conditional lethalithy of SEM cells grown in Human Plasma-Like Medium with dialyzed fetal bovine serum (HPLM+ds) (AID 1963882); also: nearly all actives have a fitted effect of over 35% in size; as to Viability: series mostly up to about 46 µM
# How it was run: as §1
# [7] = Quantitative highthroughput screen to assess conditional lethalithy of SEM cells grown in RPMI1640 with dialyzed fetal bovine serum (RPMI+ds) (AID 1963884); also: nearly all actives have a fitted effect of over 35% in size;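 as to Viability: series mostly up to about 46 µM; 100% = DMSO control wells and 0% = empty wells without cells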
# How it was run: as §1
# [8] = Quantitative highthroughput screen to assess conditional lethalithy of NOMO1 cells grown in RPMI1640 with dialyzed fetal bovine serum (RPMI+ds) (AID 1963877); also: nearly all actives have a fitted effect of over 30% in size;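 as to Viability: series mostly up to about 46 µM; 100% = DMSO control wells and 0% = empty wells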
# How it was run: as §1
# [9] = Quantitative highthroughput screen to assess conditional lethalithy of P12 Ichikawa cells grown in Human Plasma-Like Medium with dialyzed fetal bovine serum (HPLM+ds) (AID 1963879); settings: Potency: viability; also: nearly all actives have a fitted effect of over 35% in size; as to Viability: series mostly up to about 46 µM
# How it was run: as §1
# [10] = Cellular viability qHTS for adrenocortical cancer (ACC) cell line NCI-H295R (AID 1963990); also: nearly all actives have a fitted effect of over 60% in size
# How it was run: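 Adrenocortical carcinoma cells, suspended at 300 000 cells/mL in serum-free DMEM plus ITS, rested overnight before pin transfer of compound. After two days' incubation, ATP-dependent luminescence was recorded and curve-fitted.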
# [11] = Quantitative highthroughput screen to assess conditional lethalithy of P12 Ichikawa cells grown in RPMI1640 with dialyzed fetal bovine serum (RPMI+ds) (AID 1963880); settings: Potency: P12-Ichikawa viability; also: nearly all actives have a fitted effect of over 35% in size;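 as to Viability: 100% = DMSO wells and 0% = empty wells on each plate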
# How it was run: as §1
# Potency is read from the fitted curve at half-maximal effect.
SMILES,Potency [1],Potency [2],Potency [3],Potency [4],activity (max response) [5],Potency [6],Potency [7],Potency [5],Potency [8],Potency [9],Potency [10],Potency [11]
O=C(Nc1cccc2c(=O)cc(-c3nn[nH]n3)oc12)c1ccc(OCCCCc2ccccc2)cc1,inactive,23.5 µM (active),18.7 µM (active),9.35 µM (active),13.6% (inactive),,,,,,,
CCN(CC)CCCCNc1ncc2c(n1)N(C)C(=O)N(c1c(Cl)c(OC)cc(OC)c1Cl)C2,14.8 µM (active),26.4 µM (active),,13.2 µM (active),,14.8 µM (active),14.8 µM (active),25.1 µM (active),,,,
Clc1ccc(C(Cn2ccnc2)OCc2ccc(Sc3ccccc3)cc2)c(Cl)c1 (configuration not stated),6.61 µM (active),inactive,,,,inactive,,31.6 µM (active),,,,
CC(=O)OC1C(C)OC(Oc2c(-c3ccc(O)cc3)oc3cc(O)cc(O)c3c2=O)C(O)C1OC(C)=O (configuration not stated),20.9 µM (active),inactive,inactive,,,inactive,inactive,,inactive,inactive,inactive,
CCCCC(C)(C)[C@H](O)C=C[C@H]1[C@H](O)CC(=O)[C@H]1CC=CCCCC(=O)O,0.148 µM (active),20.9 µM (active),26.4 µM (active),,,20.9 µM (active),,,,,inactive,23.5 µM (active)
CN(C)CCCN=c1c2ccccc2n(C)c2[nH]c(=O)n(C)c(=O)c12,8.33 µM (active),,18.7 µM (active),10.5 µM (active),,11.8 µM (active),9.35 µM (active),25.1 µM (active),20.9 µM (active),,28.2 µM (active),18.7 µM (active)
NC(CO)C(=O)NNCc1ccc(O)c(O)c1O (configuration not stated),23.5 µM (active),inactive,26.4 µM (active),,,,,,inactive,,,
N#CC1(c2cccc(C(=O)Nc3cc(Oc4ccc5nc(NC(=O)C6CC6)sc5n4)ccc3F)c2Cl)CC1,0.58 µM (active),1.32 µM (active),5.26 µM (active),3.72 µM (active),,,,,2.09 µM (active),5.9 µM (active),,2.64 µM (active)
COc1ccc(C2CC(c3ccccc3)=NN2c2ccc(S(N)(=O)=O)cc2)cc1 (configuration not stated),18.6 µM (active),2.64 µM (active),4.18 µM (active),1.18 µM (active),,2.35 µM (active),1.66 µM (active),,4.18 µM (active),6.62 µM (active),,3.72 µM (active)
CN1CCC(=C2c3ccccc3C=Cc3ccccc32)CC1,18.8 µM (active),inactive,inactive,inactive,,inactive,,25.1 µM (active),inactive,inactive,3.98 µM (active),inactive
O=C(O)c1ccc(Nc2ncc3c(n2)-c2ccc(Cl)cc2C(c2c(F)cccc2F)=NC3)cc1,0.206 µM (active),0.59 µM (active),0.935 µM (active),,-30% (inactive),,,,,1.18 µM (active),,
CCCNCC(O)COc1ccccc1C(=O)CCc1ccccc1 (configuration not stated),15 µM (active) and 16.6 µM (active),inactive,inactive,inactive,,inactive,inactive,,inactive,inactive,,inactive
CN(C)[C@@H](CCOc1cccc2ccccc12)c1ccccc1,23.7 µM (active),inactive,inactive,,,,inactive,,,,,
c1ccc(CNc2nc(NCc3ccccc3)c3ccccc3n2)cc1,2.09 µM (active),26.4 µM (active),,,,,inactive,3.98 µM (active),,inactive,7.08 µM (active),
Cc1ccnc2c1NC(=O)c1cccnc1N2C1CC1,inactive,,inactive,inactive,-0.191% (inactive),inactive,inactive,,2.09 µM (active),inactive,inactive,inactive
O=c1cc(-c2ccccc2)oc2cc(O)cc(O)c12,16.6 µM (active),23.5 µM (active),20.9 µM (active),11.8 µM (active),,16.6 µM (active),16.6 µM (active),,,26.4 µM (active),,
CCN1CCN(Cc2ccc(-c3cc4c(N[C@H](C)c5ccccc5)ncnc4[nH]3)cc2)CC1,1.86 µM (active),20.9 µM (active),,14.8 µM (active),,16.6 µM (active),18.7 µM (active),4.47 µM (active),,,31.6 µM (active),
Nc1ccn([C@@H]2O[C@H](CO)[C@@H](O)C2O)c(=O)n1 (some centres not stated),1.86 µM (active),1.18 µM (active),inactive,,,,,,inactive,inactive,inactive,
Clc1ccc(COC(Cn2ccnc2)c2ccc(Cl)cc2Cl)c(Cl)c1 (configuration not stated),11.8 µM (active),inactive,,,,inactive,,17.8 µM (active),inactive,,10 µM (active),
CN(C)c1ccc2nc3ccc(=[N+](C)C)cc-3sc2c1,372 nM (active) and 841 nM (active),8.33 µM (active),5.9 µM (active),,,9.35 µM (active),,7.08 µM (active) and 4.11 µM (active),6.62 µM (active),5.26 µM (active),8.91 µM (active) and 8.2 µM (active),7.43 µM (active)
CCCCCCCCCC(=O)N[C@@H](Cc1c[nH]c2ccccc12)C(=O)N[C@H](CC(N)=O)C(=O)N[C@@H](CC(=O)O)C(=O)N[C@@H]1C(=O)NCC(=O)N[C@@H](CCCN)C(=O)N[C@@H](CC(=O)O)C(=O)N[C@H](C)C(=O)N[C@@H](CC(=O)O)C(=O)NCC(=O)N[C@H](CO)C(=O)N[C@@H]([C@@H](C)CC(=O)O)C(=O)N[C@@H](CC(=O)c2ccccc2N)C(=O)O[C@@H]1C,68.5 nM (active) and inactive,inactive,,inactive,12.9% (inactive),,inactive,,,inactive,inactive,inactive
O=c1[nH]c(=O)n(C2CCCO2)cc1F (configuration not stated),18.6 µM (active),inactive,,inactive,4.88% (inactive),inactive,,,inactive,inactive,inactive,
Nc1nc2c(c(=O)[nH]1)N(C=O)[C@H](CNc1ccc(C(=O)N[C@@H](CCC(=O)O)C(=O)O)cc1)CN2,inactive,,2.64 µM (active),inactive,4.65% (inactive),inactive,inactive,,,2.96 µM (active),inactive,3.32 µM (active)
